Laboratory results as given in PubChem BioAssay.
Activity calls are given as the source filed them. Unless noted, no stated cut-off is given here; in the data, active means response above about 15%; inactive means the rest.

Experiments:
[1] = reduced mouse 2C T cell binding to pMHC/ICAM-1 vesicles – MLPCN validation set, flow cytometry, LFA-1/ICAM-1 modulator project, pilot screen (AID 2523;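 active means response below a set limit, under 55% cells CD8-positive and vesicle-bound, and CD8 cells' 90th-percentile brightness under 279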;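 on vesicle binding response: mean PE anti-B7-1 fluorescence of CD8+ cells relative to row control; 100% = QL9-loaded vesicles with DMSO vehicle in the same plate row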); details: 2C mouse CD8+ T cells, at 7 µM, stronger effect = lower value; double positive events: measured here: CD8+/vesicle+ event percentage
[2] = target: Integrin beta-1 (Homo sapiens) + Integrin alpha-4 (Homo sapiens) (UniProt P13612+P05556); experiment: alpha4beta1 integrin LIBS antibody binding reduction – U937 cells, HUTS-21 mAb, flow cytometry, validation set, VLA-4 allosteric modulator project, pilot screen (AID 2674;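 active means inhibition above 50%, about 3 SD of the validation set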;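 further: antibody binding induced by the VLA-4 ligand LDV present at three times its Kd; 0% = LDV ligand with antibody and no compound and 100% = antibody without LDV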); details: HUTS-21 LIBS mAb binding, at 6.7 µM, stronger effect = higher value, binding induced by LDV ligand
[3] = calorie-restriction mimetic ROS inhibitors, yeast – validation compound set, pilot screen (AID 2706;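 active means superoxide response below 65% of plate, a cut near 3 SD across the whole screen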;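 further: yeast exposed to compound for one week at 30 degrees C before staining; 100% = mean of all compound wells on the same plate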); details: S. cerevisiae aging, superoxide DHE fluorescence; at 10 µM, stronger effect = lower value
[4] = target: Beta-adrenergic receptor kinase 1 (Homo sapiens) (UniProt P25098); experiment: GRK2 binders displacing RNA aptamer, biochemical, validation, human GRK2, bead flow cytometry (AID 488806;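 active means aptamer binding inhibition above 30%, about 3 SD of noise from non-fluorescent compounds; inactive means inhibition at or below 30%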); details: bead-bound GRK2, FAM-aptamer displacement, at 10 µM, stronger effect = higher value
[5] = target: Beta-2 adrenergic receptor (Homo sapiens) (UniProt P07550); experiment: agonist-induced loss of surface beta2AR – cell-based, FAP fluorogen, flow cytometry, validation set, pilot screen (AID 504459;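 active means percent response above 42, roughly 3 SD of non-fluorescent test compounds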;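 further: agonist-driven loss of surface beta2AR via internalization measured by FAP dye flow cytometry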); details: Am2.2-beta2AR cells, at 10 µM, stronger effect = higher value
[6] = target: AP-2 complex subunit beta (Homo sapiens) (UniProt P63010); experiment: beta-arrestin/AP2 interaction blockers – biochemical, validation set, GST-AP2 beads, flow cytometry, pilot screen (AID 504541;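 active means inhibition above 54%, about 3 SD of non-fluorescent compounds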;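 further: AP2 carries R879A mutation and is captured from E. coli lysate; bead-bound FITC arrestin peptide fluorescence measuring arrestin peptide binding to AP2; 0% = DMSO wells and 100% = excess unlabeled arrestin peptide control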); details: FITC arrestin peptide, at 10 µM, stronger effect = higher value, AP2 beta2 appendage fragment, R879A mutant
[7] = cytosolic pH regulators acting via V-ATPase – S. cerevisiae, pHLuorin, HTS validation (AID 504600); details: V-ATPase proton transport, at 10 µM, stronger effect = higher value;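 further: plate controls were DMSO for no effect and reference compound for full effect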
[8] = system: anti-desmoglein-3 scFv antibody binding to human DSG3; experiment: blockers of pathogenic pemphigus antibody–desmoglein-3 binding – biochemical, validation compound set, bead-based, flow cytometry, pilot screen (AID 588368;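 active means binding below the plate cutoff, the plate median minus 3 SD, with a reading above zero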;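 further: signal is the median channel fluorescence of bead-bound GFP antibody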); details: Protein G beads, DSG3-Fc, scFv-GFP binding, at 10 µM, stronger effect = lower value
[9] = Nile Red efflux blockade in pump-expressing yeast – validation compound set, multiplex, phenotypic, pilot screen (AID 588506;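 active means efflux inhibition above 0.42, the validation set average plus 4 SD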;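 further: Nile Red retained in cells so higher fluorescence means more efflux inhibition; 0 = negative control wells and 1 = enniatin B 25 µM full block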); details: S. cerevisiae pump-expressing triplex, Nile Red efflux flow cytometry; at 10 µM; stronger effect = higher value; the pumps come from Candida albicans
[10] = target: ATP-binding cassette sub-family B member 6 (Homo sapiens) (UniProt Q9NP58); experiment: blockers of ABCB6-driven porphyrin uptake – K562-ABCB6 cells, flow cytometry, validation set, pilot screen (AID 588550;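 active means inhibition above the screen-wide mean plus 3 SD, about 51%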;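 further: 0% = DMSO wells and 100% = benzethonium chloride 70 µM positive control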); details: K562-ABCB6 porphyrin accumulation, 1 h, at 10 µM, stronger effect = higher value
[11] = AML differentiation inducers, ER-HoxA9 marrow cells – cell-based, GFP/MAC1 double positive, flow cytometry, validation set, primary screen (AID 588685;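 active means differentiation response of at least 50%, scaled between solvent and reference control, from cells with both markers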;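 further: compound exposure lasts four days before antibody staining and flow analysis; 0% = DMSO wells and 100% = 5 µM fulvestrant positive control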); details: stronger effect = higher value, normalized: vehicle 0, fulvestrant 100
[12] = hit retest on RPL19A-GFP reporter strain – cell-based, S. cerevisiae, flow cytometry, cherry picks, mother/daughter gates, confirmation (AID 2270;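 active means GFP response below 50% of the DMSO control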); details: 3 h, at 10 µM, stronger effect = lower value, 100 = same GFP as DMSO wells
[13] = yeast TOR pathway reporter LAP4-GFP change – cell-based, cherry picks, flow cytometry, mother/daughter gates, confirmation (AID 2271;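 active means GFP response above 150% of the DMSO control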;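 further: ratio of sample to DMSO plate mean so 100% equals DMSO level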); details: S. cerevisiae LAP4-GFP strain, 3 h, at 10 µM, stronger effect = higher value, 100 means same as DMSO control
[14] = TOR pathway reporter MEP2-GFP, retest of hits – S. cerevisiae, flow cytometry GFP, cherry picks, confirmation (AID 2272;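 active means GFP response above 150% of the DMSO control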;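 further: ratio of well signal to plate DMSO mean so 100% equals DMSO level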); details: S. cerevisiae MEP2-GFP strain, 3 h, at 10 µM, stronger effect = higher value
[15] = yeast AGP1-GFP fluorescence change, single-dose – cell-based, flow cytometry, S. cerevisiae, cherry picks, confirmation (AID 2273;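 active means GFP response above 150% of the DMSO level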;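 further: median GFP channel fluorescence over the whole cell population gate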); details: S. cerevisiae AGP1-GFP strain, 3 h, at 10 µM
[16] = TOR pathway CIT2 reporter hit retest – S. cerevisiae, GFP fusion, cherry picks, mother/daughter gates, confirmation (AID 2274;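 active means GFP response above 150% of the DMSO level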); details: S. cerevisiae CIT2-GFP strain, flow cytometry, 3 h; at 10 µM; stronger effect = higher value

Sequence of AP-2 complex subunit beta (Homo sapiens) (P63010 whole entry, looked up, the tested form may be a part, one chain of several): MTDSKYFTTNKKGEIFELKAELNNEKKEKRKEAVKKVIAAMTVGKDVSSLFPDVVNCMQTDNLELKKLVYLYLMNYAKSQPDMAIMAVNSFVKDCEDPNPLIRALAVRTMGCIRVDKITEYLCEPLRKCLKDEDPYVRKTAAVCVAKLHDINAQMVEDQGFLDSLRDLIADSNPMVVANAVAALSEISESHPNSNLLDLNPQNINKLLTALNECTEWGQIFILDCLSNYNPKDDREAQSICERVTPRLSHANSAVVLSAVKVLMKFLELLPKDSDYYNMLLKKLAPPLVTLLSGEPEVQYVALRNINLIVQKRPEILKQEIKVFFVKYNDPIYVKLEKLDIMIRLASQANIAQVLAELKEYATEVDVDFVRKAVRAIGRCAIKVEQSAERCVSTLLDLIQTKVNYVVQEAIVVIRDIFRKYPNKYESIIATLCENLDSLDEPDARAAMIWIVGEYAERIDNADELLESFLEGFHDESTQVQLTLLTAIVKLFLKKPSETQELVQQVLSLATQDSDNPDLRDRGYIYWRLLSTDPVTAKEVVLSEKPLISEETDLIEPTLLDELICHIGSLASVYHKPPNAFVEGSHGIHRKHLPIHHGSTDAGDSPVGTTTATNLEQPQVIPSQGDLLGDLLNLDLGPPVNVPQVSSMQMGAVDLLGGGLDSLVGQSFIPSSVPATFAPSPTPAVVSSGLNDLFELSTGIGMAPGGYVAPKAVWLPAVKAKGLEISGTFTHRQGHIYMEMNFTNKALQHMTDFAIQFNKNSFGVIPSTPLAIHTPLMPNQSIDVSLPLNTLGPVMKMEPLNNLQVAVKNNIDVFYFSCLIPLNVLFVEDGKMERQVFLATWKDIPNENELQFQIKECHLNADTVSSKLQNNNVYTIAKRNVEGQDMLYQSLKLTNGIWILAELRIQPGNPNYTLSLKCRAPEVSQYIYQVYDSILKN
Sequence of Integrin beta-1 (Homo sapiens) + Integrin alpha-4 (Homo sapiens) (P05556 whole entry, looked up): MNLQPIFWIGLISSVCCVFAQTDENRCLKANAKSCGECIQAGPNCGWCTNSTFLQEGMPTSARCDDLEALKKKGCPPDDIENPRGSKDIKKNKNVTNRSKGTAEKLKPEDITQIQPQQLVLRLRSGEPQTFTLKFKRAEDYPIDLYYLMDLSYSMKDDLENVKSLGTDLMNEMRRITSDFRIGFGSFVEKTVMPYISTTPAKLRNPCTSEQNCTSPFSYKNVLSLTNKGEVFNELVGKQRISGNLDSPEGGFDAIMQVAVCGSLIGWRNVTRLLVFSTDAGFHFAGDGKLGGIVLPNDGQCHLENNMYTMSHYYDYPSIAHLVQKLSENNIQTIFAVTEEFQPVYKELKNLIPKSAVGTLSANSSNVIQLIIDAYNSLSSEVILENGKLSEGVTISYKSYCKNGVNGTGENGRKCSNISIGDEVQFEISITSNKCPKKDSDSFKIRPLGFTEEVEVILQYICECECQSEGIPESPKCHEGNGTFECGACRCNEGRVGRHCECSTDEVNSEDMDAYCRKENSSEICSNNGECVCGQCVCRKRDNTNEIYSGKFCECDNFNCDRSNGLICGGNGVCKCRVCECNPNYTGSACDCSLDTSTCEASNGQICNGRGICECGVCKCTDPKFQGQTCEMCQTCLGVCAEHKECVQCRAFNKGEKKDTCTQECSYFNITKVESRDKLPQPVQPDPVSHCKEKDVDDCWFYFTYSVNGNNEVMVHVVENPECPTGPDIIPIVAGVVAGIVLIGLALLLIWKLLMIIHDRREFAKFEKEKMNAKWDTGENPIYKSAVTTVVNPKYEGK
Sequence of Integrin beta-1 (Homo sapiens) + Integrin alpha-4 (Homo sapiens) (P13612 whole entry, looked up): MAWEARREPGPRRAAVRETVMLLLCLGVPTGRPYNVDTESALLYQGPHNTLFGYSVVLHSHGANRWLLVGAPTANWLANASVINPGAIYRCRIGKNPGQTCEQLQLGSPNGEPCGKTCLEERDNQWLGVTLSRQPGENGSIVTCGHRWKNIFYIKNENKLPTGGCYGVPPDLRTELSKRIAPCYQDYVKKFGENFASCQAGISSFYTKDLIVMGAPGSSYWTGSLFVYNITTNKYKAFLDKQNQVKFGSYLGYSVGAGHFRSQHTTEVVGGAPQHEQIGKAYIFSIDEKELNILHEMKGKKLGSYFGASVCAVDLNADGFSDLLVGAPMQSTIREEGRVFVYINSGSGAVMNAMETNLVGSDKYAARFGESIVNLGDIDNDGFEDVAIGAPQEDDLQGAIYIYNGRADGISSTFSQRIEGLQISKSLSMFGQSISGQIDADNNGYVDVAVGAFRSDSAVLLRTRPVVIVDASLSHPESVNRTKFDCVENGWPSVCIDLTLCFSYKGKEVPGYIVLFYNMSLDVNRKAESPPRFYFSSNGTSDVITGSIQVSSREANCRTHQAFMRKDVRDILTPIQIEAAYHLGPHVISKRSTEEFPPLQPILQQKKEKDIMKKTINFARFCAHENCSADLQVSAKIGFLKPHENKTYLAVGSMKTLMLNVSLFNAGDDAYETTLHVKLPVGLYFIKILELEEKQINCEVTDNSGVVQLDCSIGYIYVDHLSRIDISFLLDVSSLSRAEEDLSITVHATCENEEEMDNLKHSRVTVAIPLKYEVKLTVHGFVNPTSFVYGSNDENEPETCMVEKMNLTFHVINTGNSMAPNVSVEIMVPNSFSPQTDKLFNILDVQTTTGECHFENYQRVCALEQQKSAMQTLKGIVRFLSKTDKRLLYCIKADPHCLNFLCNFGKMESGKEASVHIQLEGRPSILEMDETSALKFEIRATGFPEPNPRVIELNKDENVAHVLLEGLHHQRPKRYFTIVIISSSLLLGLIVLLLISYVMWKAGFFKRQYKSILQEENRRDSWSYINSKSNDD
Sequence of Beta-adrenergic receptor kinase 1 (Homo sapiens) (P25098 whole entry, looked up): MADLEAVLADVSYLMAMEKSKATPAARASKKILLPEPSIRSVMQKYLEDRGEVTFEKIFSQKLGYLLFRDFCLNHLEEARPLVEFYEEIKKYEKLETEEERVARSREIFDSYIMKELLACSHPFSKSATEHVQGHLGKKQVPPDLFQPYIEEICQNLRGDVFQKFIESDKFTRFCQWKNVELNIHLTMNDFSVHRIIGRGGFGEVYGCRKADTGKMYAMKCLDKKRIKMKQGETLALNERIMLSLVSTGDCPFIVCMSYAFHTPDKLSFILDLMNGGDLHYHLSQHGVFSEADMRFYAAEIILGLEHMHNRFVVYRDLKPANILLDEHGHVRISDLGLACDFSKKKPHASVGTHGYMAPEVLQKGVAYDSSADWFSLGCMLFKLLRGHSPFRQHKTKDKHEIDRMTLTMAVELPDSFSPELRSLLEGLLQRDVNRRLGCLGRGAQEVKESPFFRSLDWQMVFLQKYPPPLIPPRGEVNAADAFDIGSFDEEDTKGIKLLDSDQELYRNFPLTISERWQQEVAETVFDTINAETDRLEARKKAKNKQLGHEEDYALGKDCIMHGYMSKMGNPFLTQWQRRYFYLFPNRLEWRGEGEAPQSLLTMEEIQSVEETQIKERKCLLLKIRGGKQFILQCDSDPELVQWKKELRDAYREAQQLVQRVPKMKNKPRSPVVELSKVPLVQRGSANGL
Sequence of ATP-binding cassette sub-family B member 6 (Homo sapiens) (Q9NP58 whole entry, looked up): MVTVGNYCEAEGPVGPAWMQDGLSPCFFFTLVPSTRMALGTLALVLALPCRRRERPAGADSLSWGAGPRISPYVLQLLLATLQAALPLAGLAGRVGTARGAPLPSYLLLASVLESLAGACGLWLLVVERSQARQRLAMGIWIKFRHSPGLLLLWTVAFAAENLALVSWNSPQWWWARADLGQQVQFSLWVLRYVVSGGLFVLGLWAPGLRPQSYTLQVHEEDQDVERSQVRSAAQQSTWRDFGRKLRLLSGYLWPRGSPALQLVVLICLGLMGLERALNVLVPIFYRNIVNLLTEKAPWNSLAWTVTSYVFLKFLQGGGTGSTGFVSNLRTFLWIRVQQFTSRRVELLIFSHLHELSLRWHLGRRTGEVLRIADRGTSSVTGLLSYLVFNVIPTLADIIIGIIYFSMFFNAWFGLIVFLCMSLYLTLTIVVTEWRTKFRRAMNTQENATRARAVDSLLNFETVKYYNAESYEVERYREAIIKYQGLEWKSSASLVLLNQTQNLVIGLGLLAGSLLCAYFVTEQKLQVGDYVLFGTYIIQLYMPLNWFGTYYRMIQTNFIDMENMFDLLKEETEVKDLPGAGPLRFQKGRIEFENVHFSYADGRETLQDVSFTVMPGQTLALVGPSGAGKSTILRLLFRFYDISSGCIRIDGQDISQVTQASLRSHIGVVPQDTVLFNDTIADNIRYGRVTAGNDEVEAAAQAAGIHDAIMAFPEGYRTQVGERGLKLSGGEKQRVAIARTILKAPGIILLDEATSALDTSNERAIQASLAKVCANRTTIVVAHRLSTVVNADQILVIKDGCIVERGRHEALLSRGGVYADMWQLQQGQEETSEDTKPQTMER
Sequence of Beta-2 adrenergic receptor (Homo sapiens) (P07550 whole entry, looked up): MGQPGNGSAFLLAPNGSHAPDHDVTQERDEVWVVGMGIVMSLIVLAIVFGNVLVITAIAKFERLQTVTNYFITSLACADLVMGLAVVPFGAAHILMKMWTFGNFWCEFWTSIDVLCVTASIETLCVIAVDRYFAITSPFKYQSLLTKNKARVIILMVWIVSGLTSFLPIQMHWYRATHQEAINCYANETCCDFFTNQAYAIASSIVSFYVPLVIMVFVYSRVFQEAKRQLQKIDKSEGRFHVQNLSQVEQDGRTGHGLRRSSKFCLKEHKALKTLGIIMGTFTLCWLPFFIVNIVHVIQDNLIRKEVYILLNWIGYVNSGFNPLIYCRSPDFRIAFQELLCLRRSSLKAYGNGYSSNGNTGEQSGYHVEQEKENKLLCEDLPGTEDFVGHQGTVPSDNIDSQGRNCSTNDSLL

Structure (SMILES) | double positive events [1] | vesicle binding response [1] | inhibition [2] | superoxide response (% of plate) [3] | aptamer binding inhibition [4] | response [5] | inhibition [6] | response [7] | binding (% of control) [8] | efflux inhibition (fraction of control) [9] | inhibition [10] | differentiation response [11] | GFP response vs DMSO [12] | GFP response relative to DMSO [13] | GFP response vs DMSO [14] | GFP response, % of DMSO [15] | GFP response, % of DMSO [16]
Cn1c2[n+](c3ccc(Cl)cc3c1=O)Cc1ccccc1-2 | 69% | 278% (inactive) | -13% (inactive) | 97.2% (inactive) | 1% (inactive) | -8.51% (inactive) | 1.06% (inactive) | 7.46% (inactive) | 107% (inactive) | 0.21 (inactive) | 10% (inactive) | 20.6% (inactive) | – | – | – | – | –
CCC(=O)OCCNc1cc(Sc2nc3ccccc3s2)c2nonc2c1[N+](=O)[O-] | – | – | – | – | – | – | – | – | – | – | – | – | 90.5% (inactive) | 254% (active) | 97.8% (inactive) | 124% (inactive) | 80.8% (inactive)
CCOc1ccccc1Oc1coc2cc(OCC(=O)O)ccc2c1=O | 63.5% | 156% (inactive) | 1.44% (inactive) | 111% (inactive) | 10% (inactive) | -21.7% (inactive) | -11% (inactive) | 5.03% (inactive) | 106% (inactive) | -0.09 (inactive) | -2% (inactive) | -8.93% (inactive) | – | – | – | – | –
C=C(C)COc1ccc(-c2nc(N)ncc2-c2ccc(OC)cc2)c(O)c1 | 55.6% | 43.9% (inactive) | 20.3% (inactive) | 111% (inactive) | 1% (inactive) | -10.8% (inactive) | -4.84% (inactive) | 1.42% (inactive) | 92% (inactive) | -0.45 (inactive) | 4% (inactive) | -9.53% (inactive) | – | – | – | – | –
C/C(NC(=O)c1cccs1)=C1\C(=O)C[C@@H]2[C@H]1C2(C)C | 56.1% | 193% (inactive) | 0.59% (inactive) | 102% (inactive) | -8% (inactive) | -39.8% (inactive) | -13% (inactive) | -6.85% (inactive) | 105% (inactive) | -0.04 (inactive) | 9% (inactive) | -11.9% (inactive) | – | – | – | – | –
Cc1nc2ccccc2c(=O)n1N | 64.8% | 160% (inactive) | 5.03% (inactive) | 95.7% (inactive) | -1% (inactive) | -0.52% (inactive) | -8.13% (inactive) | -5.43% (inactive) | 106% (inactive) | 0.15 (inactive) | 6% (inactive) | 58.4% (active) | – | – | – | – | –
O=C(/C=C/c1ccco1)NCc1ccc2c(c1)OCO2 | 63% | 260% (inactive) | -3.16% (inactive) | 101% (inactive) | 0% (inactive) | -2.38% (inactive) | -3% (inactive) | 1.08% (inactive) | 94.7% (inactive) | 0.19 (inactive) | 8% (inactive) | -10.4% (inactive) | – | – | – | – | –
COc1ccc(C(=O)NC(=O)NC2(C(Cl)(Cl)Cl)OCCO2)cc1 | 60.6% | 214% (inactive) | -21.6% (inactive) | 86.9% (inactive) | 4% (inactive) | -20.1% (inactive) | 13.5% (inactive) | -0.88% (inactive) | 94.7% (inactive) | 0.12 (inactive) | 9% (inactive) | -2.03% (inactive) | – | – | – | – | –
Cc1ccc2c(CN3CCN(Cc4ccc5c(c4)OCO5)CC3)cc(=O)oc2c1C | 58.4% | 88.4% (inactive) | -7.79% (inactive) | 87.4% (inactive) | -2% (inactive) | -2.16% (inactive) | 4.85% (inactive) | -2.29% (inactive) | 106% (inactive) | -0.28 (inactive) | -11% (inactive) | -6.03% (inactive) | – | – | – | – | –
Fc1cc(F)cc(NC(=S)NCCCN2CCOCC2)c1 | 59.3% | 214% (inactive) | 5.69% (inactive) | 80.8% (inactive) | -5% (inactive) | -24.3% (inactive) | -3.24% (inactive) | 4.35% (inactive) | 107% (inactive) | -0.13 (inactive) | 2% (inactive) | 0.92% (inactive) | – | – | – | – | –
CC(COc1ccccc1)N(CCCl)Cc1ccccc1 (centres undefined) | 70.8% | 566% (inactive) | 6.46% (inactive) | 97.4% (inactive) | 2% (inactive) | -7.17% (inactive) | 1.11% (inactive) | 2.49% (inactive) | 100% (inactive) | -0.35 (inactive) | 10% (inactive) | 0% (inactive) | – | – | – | – | –
COC(=O)c1cc(OC)c(OC)cc1NC(=O)Nc1ccc(OC)cc1OC | 58.5% | 105% (inactive) | -14.5% (inactive) | 82% (inactive) | 0% (inactive) | 5.38% (inactive) | 11.9% (inactive) | -1.21% (inactive) | 100% (inactive) | -0.205 (inactive) | 7% (inactive) | 13% (inactive) | – | – | – | – | –
C=C(CC)C(=O)c1ccc(OCC(=O)O)c(Cl)c1Cl | 52.1% | 105% (inactive) | -4.21% (inactive) | 98.5% (inactive) | 2% (inactive) | 14.6% (inactive) | -9.01% (inactive) | 1.56% (inactive) | 108% (inactive) | -0.38 (inactive) | -92% (inactive) | 1.64% (inactive) | – | – | – | – | –
